{
  "source": "paper PMC11062922",
  "about": "(Nature Chemical Biology, 2023)",
  "design_in_all_cases": "species or system human, MV4-11 + K-562 + COLO205 + SK-N-BE2 + OVCAR-8",
  "key": {"AGPS": {"tested_on": "AGPS", "conditions": "read-out: apparent Kd; compound concentrations: 100 nM and 1000 nM (sheet 'Samples'), CATDS: 0.49272906791281001; n = 1"}, "NNT": {"tested_on": "NNT", "conditions": "read-out: apparent Kd; compound concentrations: 100 nM and 1000 nM (sheet 'Samples'), CATDS: 0.50748873234437097; n = 1"}, "ADRBK1": {"tested_on": "ADRBK1", "conditions": "read-out: apparent Kd, n = 1"}, "CSNK1G1": {"tested_on": "CSNK1G1", "conditions": "read-out: apparent Kd; compound concentrations: 100 nM and 1000 nM (sheet 'Samples'), CATDS: 0.16245140586904; n = 1"}, "NQO2": {"tested_on": "NQO2", "conditions": "read-out: apparent Kd; compound concentrations: 100 nM and 1000 nM (sheet 'Samples'), CATDS: 0.164283529908442; n = 1"}, "PDXK": {"tested_on": "PDXK", "conditions": "read-out: apparent Kd; compound concentrations: 100 nM and 1000 nM (sheet 'Samples'), CATDS: 0.18883200846926201; n = 1"}, "TP53RK": {"tested_on": "TP53RK", "conditions": "read-out: apparent Kd; compound concentrations: 100 nM and 1000 nM (sheet 'Samples'), CATDS: 0.1506883600127; n = 1"}, "VDAC3": {"tested_on": "VDAC3", "conditions": "read-out: apparent Kd; compound concentrations: 100 nM and 1000 nM (sheet 'Samples'), CATDS: 0.190251033630114; n = 1"}, "AKT1": {"tested_on": "AKT1", "conditions": "read-out: apparent Kd; compound concentrations: 100 nM and 1000 nM (sheet 'Samples'), CATDS: 0.123501580073808; n = 1"}, "AKT2": {"tested_on": "AKT2", "conditions": "read-out: apparent Kd; compound concentrations: 100 nM and 1000 nM (sheet 'Samples'), CATDS: 0.10314044451286999; n = 1"}, "MAP2K1": {"tested_on": "MAP2K1", "conditions": "read-out: apparent Kd; compound concentrations: 100 nM and 1000 nM (sheet 'Samples'), CATDS: 9.8973729248026707E-2; n = 1"}, "MAP2K2": {"tested_on": "MAP2K2", "conditions": "read-out: apparent Kd; compound concentrations: 100 nM and 1000 nM (sheet 'Samples'), CATDS: 0.112091584059978; n = 1"}, "NCL": {"tested_on": "NCL", "conditions": "read-out: apparent Kd; compound concentrations: 100 nM and 1000 nM (sheet 'Samples'), CATDS: 0.116162101404393; n = 1"}, "PIK3C3": {"tested_on": "PIK3C3", "conditions": "read-out: apparent Kd; compound concentrations: 100 nM and 1000 nM (sheet 'Samples'), CATDS: 0.115592517664726; n = 1"}, "PIK3CB": {"tested_on": "PIK3CB", "conditions": "read-out: apparent Kd; compound concentrations: 100 nM and 1000 nM (sheet 'Samples'), CATDS: 0.13740958062808101; n = 1"}, "PYGL": {"tested_on": "PYGL", "conditions": "read-out: apparent Kd, n = 1"}, "TAOK3": {"tested_on": "TAOK3", "conditions": "read-out: apparent Kd; compound concentrations: 100 nM and 1000 nM (sheet 'Samples'), CATDS: 0.106339903242866; n = 1"}, "GSK3A": {"tested_on": "GSK3A", "conditions": "read-out: apparent Kd; compound concentrations: 100 nM and 1000 nM (sheet 'Samples'), CATDS: 0.49410987745455298; n = 1"}, "MYLK3": {"tested_on": "MYLK3", "conditions": "read-out: apparent Kd; compound concentrations: 100 nM and 1000 nM (sheet 'Samples'), CATDS: 0.30722908276371202; n = 1"}, "AGK": {"tested_on": "AGK", "conditions": "read-out: apparent Kd; compound concentrations: 100 nM and 1000 nM (sheet 'Samples'), CATDS: 7.7586701088880605E-2; n = 1"}, "CSNK1D": {"tested_on": "CSNK1D", "conditions": "read-out: apparent Kd; compound concentrations: 100 nM and 1000 nM (sheet 'Samples'), CATDS: 0.14002934621816099; n = 1"}, "CSNK1E": {"tested_on": "CSNK1E", "conditions": "read-out: apparent Kd; compound concentrations: 100 nM and 1000 nM (sheet 'Samples'), CATDS: 9.5278515441506895E-2; n = 1"}, "JAK2": {"tested_on": "JAK2", "conditions": "read-out: apparent Kd; compound concentrations: 100 nM and 1000 nM (sheet 'Samples'), CATDS: 0.169567440751725; n = 1"}, "MAPK14": {"tested_on": "MAPK14", "conditions": "read-out: apparent Kd, n = 1"}, "MAPK9": {"tested_on": "MAPK9", "conditions": "read-out: apparent Kd; compound concentrations: 100 nM and 1000 nM (sheet 'Samples'), CATDS: 8.7291809991309394E-2; n = 1"}, "MAPKAPK2": {"tested_on": "MAPKAPK2", "conditions": "read-out: apparent Kd; compound concentrations: 100 nM and 1000 nM (sheet 'Samples'), CATDS: 8.8585007822458595E-2; n = 1"}, "PKN3": {"tested_on": "PKN3", "conditions": "read-out: apparent Kd; compound concentrations: 100 nM and 1000 nM (sheet 'Samples'), CATDS: 8.9898852115076394E-2; n = 1"}, "PRKD2": {"tested_on": "PRKD2", "conditions": "read-out: apparent Kd; compound concentrations: 100 nM and 1000 nM (sheet 'Samples'), CATDS: 9.5055877721236803E-2; n = 1"}, "PRKD3": {"tested_on": "PRKD3", "conditions": "read-out: apparent Kd; compound concentrations: 100 nM and 1000 nM (sheet 'Samples'), CATDS: 9.9429548898697998E-2; n = 1"}, "PIK3C2A": {"tested_on": "PIK3C2A", "conditions": "read-out: apparent Kd; compound concentrations:100 nM and 1000 nM (sheet 'Samples'); n = 1"}, "PRKCI": {"tested_on": "PRKCI", "conditions": "read-out: apparent Kd; compound concentrations:100 nM and 1000 nM (sheet 'Samples'); n = 1"}, "RPS6KA3": {"tested_on": "RPS6KA3", "conditions": "read-out: apparent Kd; compound concentrations:100 nM and 1000 nM (sheet 'Samples'); n = 1"}, "STK16": {"tested_on": "STK16", "conditions": "read-out: apparent Kd; compound concentrations:100 nM and 1000 nM (sheet 'Samples'); n = 1"}, "[1]": {"conditions": "compound concentrations:100 nM and 1000 nM (sheet 'Samples')"}},
  "note": "Where two headings read alike, the source gives them in different places.",
  "data": [
    {"smiles": "Cc1cc(O)cc(C)c1/C=C/c1cncc(C(=O)N(C)C)c1", "note": "[GW427984X]", "values": [
      {"measurement": "potency estimated from few doses", "setting": "AGPS", "value": 1860, "unit": "nM"},
      {"measurement": "potency estimated from few doses", "setting": "NNT", "value": 1750, "unit": "nM"}
    ]},
    {"smiles": "CCn1cnc2c(N)ncnc21", "note": "[GW345098X]", "values": [
      {"measurement": "potency estimated from few doses", "setting": "ADRBK1; compound concentrations: 100 nM and 1000 nM (sheet 'Samples'), CATDS: 0.15222698888400599", "value": 2400, "unit": "nM"},
      {"measurement": "potency estimated from few doses", "setting": "CSNK1G1", "value": 2080, "unit": "nM"},
      {"measurement": "potency estimated from few doses", "setting": "NQO2", "value": 2040, "unit": "nM"},
      {"measurement": "potency estimated from few doses", "setting": "PDXK", "value": 1560, "unit": "nM"},
      {"measurement": "potency estimated from few doses", "setting": "TP53RK", "value": 2450, "unit": "nM"},
      {"measurement": "potency estimated from few doses", "setting": "VDAC3", "value": 1540, "unit": "nM"}
    ]},
    {"smiles": "Cc1nc(Nc2cnn(C3CCNCC3)c2)nc2c1N(C)C(=O)c1cc3ccccc3cc1N2C", "note": "[HTH-01-015]", "values": [
      {"measurement": "potency estimated from few doses", "setting": "AKT1", "value": 1310, "unit": "nM"},
      {"measurement": "potency estimated from few doses", "setting": "AKT2", "value": 1870, "unit": "nM"},
      {"measurement": "potency estimated from few doses", "setting": "MAP2K1", "value": 2060, "unit": "nM"},
      {"measurement": "potency estimated from few doses", "setting": "MAP2K2", "value": 1580, "unit": "nM"},
      {"measurement": "potency estimated from few doses", "setting": "NCL", "value": 1470, "unit": "nM"},
      {"measurement": "potency estimated from few doses", "setting": "PIK3C3", "value": 1480, "unit": "nM"},
      {"measurement": "potency estimated from few doses", "setting": "PIK3CB", "value": 1080, "unit": "nM"},
      {"measurement": "potency estimated from few doses", "setting": "PYGL; compound concentrations: 100 nM and 1000 nM (sheet 'Samples'), CATDS: 9.7642966529981307E-2", "value": 2120, "unit": "nM"},
      {"measurement": "potency estimated from few doses", "setting": "TAOK3", "value": 1760, "unit": "nM"}
    ]},
    {"smiles": "COc1ccc(C2=C(c3cn(C)c4ccccc34)C(=O)NC2=O)cc1", "note": "[RO0317257-000]", "values": [
      {"measurement": "potency estimated from few doses", "setting": "ADRBK1; compound concentrations: 100 nM and 1000 nM (sheet 'Samples'), CATDS: 0.26872629517394703", "value": 1840, "unit": "nM"},
      {"measurement": "potency estimated from few doses", "setting": "GSK3A", "value": 529, "unit": "nM"},
      {"measurement": "potency estimated from few doses", "setting": "MYLK3", "value": 1310, "unit": "nM"}
    ]},
    {"smiles": "OCCn1c(-c2ccncc2)c(-c2ccc(F)cc2)c2ncccc21", "note": "[RO1155798-000]", "values": [
      {"measurement": "potency estimated from few doses", "setting": "AGK", "value": 2000, "unit": "nM"},
      {"measurement": "potency estimated from few doses", "setting": "CSNK1D", "value": 582, "unit": "nM"},
      {"measurement": "potency estimated from few doses", "setting": "CSNK1E", "value": 1190, "unit": "nM"},
      {"measurement": "potency estimated from few doses", "setting": "JAK2", "value": 432, "unit": "nM"},
      {"measurement": "potency estimated from few doses", "setting": "MAPK14; compound concentrations: 100 nM and 1000 nM (sheet 'Samples'), CATDS: 0.109512285169825", "value": 897, "unit": "nM"},
      {"measurement": "potency estimated from few doses", "setting": "MAPK9", "value": 1460, "unit": "nM"},
      {"measurement": "potency estimated from few doses", "setting": "MAPKAPK2", "value": 1410, "unit": "nM"},
      {"measurement": "potency estimated from few doses", "setting": "PKN3", "value": 1360, "unit": "nM"},
      {"measurement": "potency estimated from few doses", "setting": "PRKD2", "value": 1200, "unit": "nM"},
      {"measurement": "potency estimated from few doses", "setting": "PRKD3", "value": 1090, "unit": "nM"}
    ]},
    {"smiles": "CCCC(=O)Nc1n[nH]c2ncccc12", "note": "[SB-601436]", "values": [
      {"measurement": "potency estimated from few doses", "setting": "ADRBK1; [1]", "value": 2140, "unit": "nM"},
      {"measurement": "potency estimated from few doses", "setting": "MAPK14; [1]", "value": 1310, "unit": "nM"},
      {"measurement": "potency estimated from few doses", "setting": "PIK3C2A", "value": 2470, "unit": "nM"},
      {"measurement": "potency estimated from few doses", "setting": "PRKCI", "value": 2080, "unit": "nM"},
      {"measurement": "potency estimated from few doses", "setting": "PYGL; [1]", "value": 2170, "unit": "nM"},
      {"measurement": "potency estimated from few doses", "setting": "RPS6KA3", "value": 1890, "unit": "nM"},
      {"measurement": "potency estimated from few doses", "setting": "STK16", "value": 1480, "unit": "nM"}
    ]}
  ]
}
